# Data taken from PubChem BioAssay.
# Results filed as inconclusive are left out. Active and inactive are the calls of the source. Cut-off not given; nearly all actives show AC50 up to about 30 µM.
# Experiment: growth inhibition of DIPG cells – cell-based, MIPE4.0 library, CellTiter-Glo luminescence, qHTS (AID 1347066);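 further: cells exposed to compound for 48 hours before readout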
# Conditions: SU-DIPG-VI viability, CellTiter-Glo ATP luminescence
SMILES,AC50,outcome
Cn1cc(C2=C(c3c4n(c5ccccc35)CCC(CN)C4)C(=O)NC2=O)c2ccccc21 (configuration not stated),23.5 µM (active),
CCn1c(-c2nonc2N)nc2cnc(Oc3cccc(NC(=O)c4ccc(OCCN5CCOCC5)cc4)c3)cc21,,inactive
COc1cc2ncn(-c3cc(OCc4ccccc4S(C)(=O)=O)c(C#N)s3)c2cc1OC,,inactive
Cn1c(=O)c(Oc2ccc(F)cc2F)cc2cnc(NC3CCOCC3)nc21,,inactive
NC(=O)c1ccc(-c2nc(-c3ccc4c(c3)OCO4)c(-c3ccccn3)[nH]2)cc1,,inactive
CN(C)CCOc1ccc(-c2nc(-c3ccc4c(c3)CC/C4=N\O)c(-c3ccncc3)[nH]2)cc1,11.8 µM (active),
Cn1cc(/C=C2\C(=O)Nc3cccnc32)c2ccccc21,,inactive
